Results reported in PubChem BioAssay (NCI).
The panel holds about 83,000 compounds, 20% with a hit somewhere; the sample as a whole holds those more often.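 Single-dose data. Exposure time 48 hours. Values below 10 considered active.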 Unmarked numbers belong to inactive results. Calls of active or inactive are those of the source.

Legend:
Experiment in all cases: NCI-60 one-dose screen, 48 h (100 = growth as untreated, 0 = no growth, -100 = all killed)
Conditions in all cases: 10 µM unless noted
[1] = test system: NCI-H23 lung
[2] = test system: NCI-H226 lung
[3] = test system: NCI-H322M lung
[4] = test system: HOP-62 NSCLC
[5] = test system: NCI-H460 lung
[6] = test system: HOP-92 NSCLC
[7] = test system: NCI-H522 lung
[8] = test system: A549/ATCC NSCLC
[9] = test system: 786-0 renal
[10] = test system: COLO 205 colon
[11] = test system: DU-145 prostate
[12] = test system: K-562 leukemia
[13] = test system: MALME-3M melanoma
[14] = test system: MDA-MB-231 breast
[15] = test system: RXF 393 renal
[16] = test system: SF-268 CNS
[17] = test system: SF-295 CNS
[18] = test system: SF-539 CNS
[19] = test system: UACC-257 melanoma
[20] = test system: M14 melanoma

SMILES	growth [1]	growth [2]	growth [3]	growth [4]	growth [5]	growth [6]	growth [7]	growth [8]	growth [9]	growth [10]	growth [11]	growth [12]	growth [13]	growth [14]	growth [15]	growth [16]	growth [17]	growth [18]	growth [19]	growth [20]
O=c1c(F)cn(Cc2ccccc2CCl)c(=O)n1Cc1ccccc1CCl	-63.1% (active)	-22% (active)	-19.3% (active)	-51.7% (active)	-75% (active)	-77.5% (active)	-61.6% (active)	1.3% (active)	-54.7% (active)	-75.3% (active)	-51.3% (active)	-6.67% (active)	-28.1% (active)	-19.4% (active)	-30.7% (active)	-16% (active)	-62.4% (active)	-24.1% (active)	-48.1% (active)	-63.6% (active)
Cc1ccccc1COc1ccc(-c2onc(C)c2-c2ccc(Cl)cc2)cc1	73.8%	57.2%	97.6%	51.6%	54.7%	72.6%	25.5%	49.3%	75.5%	71%	77.4%	14.4%	59.8%	90.8%	70.2%	75.6%	49.4%	63.5%	70.9%	32.2%
Nc1ccc(-c2cc3c(Nc4ccc(Oc5cccc(C(F)(F)F)c5)c(Cl)c4)ncnc3s2)cc1	69.6%	69%	61.9%	90.2%	69.5%	87.8%	53.6%	51.4%	73.9%	91.3%	72.5%	24.9%	91.8%	95.1%	35.7%	66.1%	77.2%	74.5%	77%	86.6%
CC1SC(c2ccc(N(C)C)cc2)N(NC(=O)C(O)(c2ccccc2)c2ccccc2)C1=O (stereo not given)	98.5%	105%	81%	97.1%	144%	74.6%	84.6%	79.6%	97.7%	102%	97.2%	86.1%	87.6%	99.1%	118%	141%	27.9%	96.7%	106%	96%
COc1ccc(S(=O)(=O)N2CCCCCC2)cc1NC(=O)c1[nH]c(C)c2c1CCCCC2=O	30.4%	45.5%	35.8%	26.8%	42.2%	31.5%	27.3%	29.6%	34.9%	26.8%	58%	21.4%	55.6%	36.3%	34.7%	52.8%	25.5%	29.9%	34.5%	42.8%
Cc1ccc(-c2onc3c(=O)[nH]nc(-c4ccccc4)c23)cc1	22.8%	61.6%	56.9%	26.5%	19.1%	31.8%	-19.5% (active)	31.5%	37.1%	7.07% (active)	19.4%	14.7%	82.6%	34.9%	31.8%	48.6%	23.7%	-4.93% (active)	47.3%	23.2%
COc1cccc(-c2nn(C(C)(C)C)cc2-c2ccnc(NCCCNS(=O)(=O)c3ccc(C)cc3)c2)c1	105%	101%	106%	100%	103%	114%	99%	103%	103%	121%	107%	101%	101%	112%	109%	105%	103%	115%	111%	105%
COCCNc1ccc2c3c(cccc13)C(=O)N(CCN(C)C)C2=O	25.6%	5.99% (active)	23.1%	50.9%	-21.9% (active)	18.4%	-25.6% (active)	5.73% (active)	32.1%	6.86% (active)	27.7%	-7.82% (active)	22.2%	46.6%	-23.7% (active)	26.3%	16.8%	22.9%	16.8%	29%
CC(=O)O[C@H]1CC[C@]2(C)[C@H]3CC=C4[C@@H]5CC(C)(C)CC[C@]5(C(=O)NCCNCCN)CC[C@@]4(C)[C@]3(C)CC[C@H]2C1(C)C	70.1%	73.5%	67.3%	-86.7% (active)	-69.8% (active)	-45.3% (active)	-86.9% (active)	-71.1% (active)	-95.3% (active)	-92.7% (active)	-45.3% (active)	-47.2% (active)	-71.2% (active)	-66.5% (active)	44.9%	74.3%	92.8%	70.3%	-42.3% (active)	-81.4% (active)
COc1cccc(/C=N/NC(=O)c2ccccc2Nc2ccnc(C(F)(F)F)c2)c1O	30.8%	-20.2% (active)	17.4%	-6.28% (active)	-6.96% (active)	29.4%	18.6%	14.3%	-2.01% (active)	2.9% (active)	22.8%	33.7%	1.24% (active)	42.6%	21%	18.9%	18.6%	0.849% (active)	8.18% (active)	-30.1% (active)
CCC([N+](=O)[O-])S(=O)(=O)c1ccc(C)cc1 (stereo not given)	93.2%	102%	112%	84.7%	104%	87.9%	89.3%	96.7%	89.4%	115%	160%	115%	143%	103%	97.1%	126%	111%	94.5%	102%	103%
CC1=CC(C)(C)Nc2ccc(Cc3ccc4c(c3)C(C)=CC(C)(C)N4)cc21	97.1%	88.4%	113%	94.1%	104%	99.7%	68%	78.5%	97.1%	125%	98.1%	114%	87.2%	86.1%	79.6%	103%	139%	96.6%	93.7%	96.1%
COc1cccc(-c2nc3sccn3c2-c2ccnc(NCCCNS(=O)(=O)c3c(Cl)cccc3Cl)c2)c1	60.3%	51.8%	90.5%	85.6%	67.4%	49.6%	60.6%	60.3%	70.4%	55.9%	66.1%	30.9%	73.2%	87.8%	74.7%	68.4%	50.9%	95%	95.2%	60.5%
COc1ccc(S(=O)(=O)N2CC3(COC3)C2)cc1NC(=O)c1[nH]c(C)c2c1CCCCC2=O	59.4%	53.3%	56.3%	40.6%	71.2%	48.2%	32.3%	62.6%	56.5%	37.5%	79.6%	45.1%	61.1%	47.1%	76%	78.1%	52.8%	45.3%	51.9%	58.1%
O=C(COc1cccc(/C=C2\CSc3ccccc3C2=O)c1)Nc1nccs1	19.7%	104%	98.7%	88.1%	91.5%	-52% (active)	-60.3% (active)	95.1%	101%	113%	106%	-58.1% (active)	16.9%	80.6%	71%	43.5%	115%	75.3%	86%	39.1%
O=C1CC[C@H](c2ccc(O)c3c2C(=O)[C@@H]2O[C@@H]2C3=O)c2cccc(O)c21	94.4%	-14.6% (active)	98%	79%	97.1%	38.4%	-29.4% (active)	87.2%	44.8%	-34.6% (active)	21.1%	0.986% (active)	86.5%	43.5%	16.9%	84.4%	91.3%	75%	38%	69.6%
O=S(=O)(Nc1ccc(Br)c(Cl)c1)c1ccc(-c2cnc(C3CC3)o2)cc1	29.7%	55.3%	39.2%	32.6%	11.9%	40.8%	-17.7% (active)	24.9%	39%	-2.39% (active)	9.63% (active)	10.2%	30.9%	33.6%	-10.6% (active)	50.3%	5.84% (active)	-19.8% (active)	55.5%	5.11% (active)
COc1cc(/C=C/c2cc(O)c3cc(C(C)=O)c(=O)oc3c2)cc2c1O[C@]1(C)CC[C@@H](O)C(C)(C)[C@H]1C2	52.1%	76.4%	67.6%	50.4%	23%	33.2%	67.7%	52.2%	-1.22% (active)	89.8%	53.4%	17.2%	25.4%	64.4%	-58.5% (active)	35.8%	-63.3% (active)	-33.3% (active)	36.5%	-49.4% (active)
COc1ccc(-n2nc(C)c3c(Oc4ccc(NC(=O)Nc5c(Cl)cccc5Cl)cc4)ncnc32)cc1	98.3%	107%	96.8%	97.7%	101%	98%	93.6%	103%	110%	99%	105%	104%	99.4%	101%	107%	93.6%	100%	96.7%	102%	110%
COc1ccc(-c2nc3ccc(-c4nc5ccc(N6CCN(c7ccc(F)cc7)CC6)cc5[nH]4)cc3[nH]2)cc1OC	60.7%	66.6%	88.5%	75.6%	71.1%	63.6%	45.3%	77.3%	79.5%	30.4%	80.3%	17.7%	43.9%	107%	68.6%	82.6%	76%	68.2%	104%	61.8%
COc1ccc(/C=C/c2nc3ccccc3nc2/C=C/c2ccc(OC)cc2)cc1	93.5%	90.2%	103%	104%	100%	92.3%	94%	93.9%	88.8%	97.4%	105%	101%	109%	111%	80.3%	99.5%	102%	89.8%	106%	93%
CC[C@H]1OC(=O)[C@H](C)[C@@H](O[C@H]2C[C@@](C)(OC)[C@@H](O)[C@H](C)O2)[C@H](C)[C@@H](O[C@@H]2O[C@H](C)C[C@H](N(C)C)[C@H]2O)[C@](C)(O)C[C@H](C)CN(C)[C@H](C)[C@@H](O)[C@]1(C)O	93.7%	103%	104%	97.7%	102%	67.5%	104%	104%	91.7%	45.6%	109%	108%	92%	55.2%	85.5%	99.1%	108%	102%	124%	96.4%
Cc1cn2c(/C=C3/C(=O)Nc4c3ccc3ccccc43)c(C(F)(F)F)nc2s1	39.5%	53.5%	43.2%	27.2%	9.31% (active)	20.8%	5.27% (active)	20.1%	24.8%	-49.4% (active)	4.07% (active)	8.76% (active)	42.4%	38.1%	-19.3% (active)	43.5%	7.54% (active)	-5.73% (active)	54.4%	8.69% (active)
C=C(C)C(=O)Nc1ccc(NC(C)C)cc1	113%	131%	150%	104%	139%	143%	159%	112%	96.8%	148%	133%	134%	220%	123%	29.7%	107%	147%	100%	-7.29% (active)	101%
COc1ccc(-c2cc(C(=O)N=Nc3c(O)[nH]c4ccc(Br)cc34)no2)cc1	87%	86.3%	99%	90.5%	101%	96.7%	83.2%	103%	105%	114%	105%	96.5%	92.4%	92.8%	107%	99.4%	103%	95.9%	112%	98.9%
CN1CCN(Cc2ccc(NC(=O)c3cncc(C#Cc4cncn5ccnc45)c3)cc2C(F)(F)F)CC1	63.1%	34.4%	105%	81.4%	64.3%	38.8%	47.3%	74%	87.5%	32.3%	86.2%	4.35% (active)	2.25% (active)	54.5%	90.4%	92.4%	91.7%	52.4%	58.4%	7.22% (active)
CN(C)S(=O)(=O)c1ccc(S(=O)(=O)Nc2cccc(Cl)c2N2CCCCC2)cc1	84.1%	82.9%	98.7%	87.9%	93.6%	72.4%	68.7%	66.9%	87.9%	106%	89.1%	55.6%	106%	66.6%	88%	89.5%	78.1%	94%	74.1%	-35.4% (active)
Cn1c(=O)c2c(nc3n(-c4ccc(Cl)cc4Cl)c(Sc4nc(-c5ccccc5)c(C#N)c(=O)[nH]4)cn23)n(C)c1=O	65%	56.4%	26.4%	54.8%	13.9%	34.4%	59.6%	20.9%	15.1%	71.8%	50.5%	84%	45.2%	27.7%	59.1%	61.9%	44.4%	30.6%	99.9%	84%
COc1cc(/C=C/C(=O)c2c(C)oc3nc[nH]c(=O)c23)cc(OC)c1OC	68.9%	92.1%	85.8%	101%	83.7%	96.4%	47.7%	81.6%	94.3%	95.4%	64.8%	45.2%	88.1%	86.7%	66.3%	81.3%	104%	95.7%	73%	75.3%
N=C(N)c1ccc(-c2ccc(-c3ccc4ccccc4c3)s2)s1	5.5% (active)	92.8%	26.5%	86.8%	-70.4% (active)	28.8%	15.3%	-36.3% (active)	-39.1% (active)	-40.8% (active)	-85.4% (active)	-47.2% (active)	85.9%	-36.8% (active)	-55.1% (active)	-6.87% (active)	22.3%	73.8%	77%	39.7%
